Calls of active or inactive are those of the source. A call without a number means that no potency is given here. The call rests on the fitted dose curve.
target: Gonadotropin-releasing hormone receptor (Homo sapiens) (UniProt P30968); assay: Human gonadotropin-releasing hormone receptor (GnRHR) small molecule agonists, calcium flux assay in GnRHR-HEK293 cells (AID 1920063); conditions: calcium flux fluorescence, agonist mode; series mostly up to 57.6 µM; further: nearly all actives have a fitted effect of over 35% in size
Text: National Center for Advancing Translational Sciences [NCATS]
Division of Preclinical Innovation [DPI]
U.S. Environmental Protection Agency [EPA]
National Institutes of Environmental Health Sciences [NIEHS]
National Toxicology Program [NTP]
U.S. Food and Drug Administration [FDA]
Gonadotropin-releasing hormone receptor (GnRHR) is a G-protein-coupled receptor (GPCR) and acts (through phospholipase C) to increase intracellular inositol trisphosphate and then release intracellular calcium stores. Cell-based GnRHR-Hek293 calcium influx assay is using HEK293 cells that have been genetically engineered to express the human GnRHR, which activity can be measured by calcium signaling. A compound/drug can activate (agonist) GnRHR that can be monitored by levels of intracellular calcium.
GnRHR-HEK293 cells developed by Codex Corp contain human GnRHR reporter gene, which was stably integrated into HEK 293 cells. The compound activation can be detected by fluorescence intensity via calcium flux assay. This cell line has been used to screen the Tox21 10K compound library to identify GnRHR agonists.
GnRHR-Hek293 cells were dispensed at 1500cells/4uL/well in 1536-well black wall/clear bottom plates using a multidrop dispenser. After the assay plates were incubated at a 37 C/5% CO2 incubator for 18 hours, 4 uL of Calcium Dye Solution was added to each well. The plates were incubated at 37 C for 1 hour. For agonist mode, 23 nL of compounds dissolved in DMSO, positive controls or DMSO only was transferred to the assay plate by a pin tool station. The fluorescence intensity in the plates was measured using FDSS 7000EX kinetic plate reader with a filter set of Ex/Em=480/540 for 3 min at 1 sec intervals. Each test compound was measured at 15 concentrations and in triplicates.

Sequence of Gonadotropin-releasing hormone receptor (Homo sapiens) (P30968 whole entry, looked up): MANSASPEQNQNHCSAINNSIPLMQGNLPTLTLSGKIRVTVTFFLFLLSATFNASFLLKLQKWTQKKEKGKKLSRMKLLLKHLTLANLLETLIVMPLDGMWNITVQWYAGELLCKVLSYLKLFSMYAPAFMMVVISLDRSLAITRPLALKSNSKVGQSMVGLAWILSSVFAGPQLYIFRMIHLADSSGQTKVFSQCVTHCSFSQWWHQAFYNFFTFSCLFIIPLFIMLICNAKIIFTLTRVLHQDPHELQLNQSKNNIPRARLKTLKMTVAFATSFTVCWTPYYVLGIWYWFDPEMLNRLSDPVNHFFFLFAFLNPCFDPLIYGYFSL

Compound	Potency
O=c1[nH]c2cc(C(F)(F)F)c(N3CCOCC3)cc2n(CP(=O)(O)O)c1=O	inactive
CC(C)C(=O)c1c(C(C)C)nn2ccccc12	inactive
CC(=O)S[C@H](C(=O)N[C@H]1Cc2ccccc2[C@H]2CCC[C@@H](C(=O)O)N2C1=O)C(C)C	inactive
NC(=O)Cc1cccc2ccccc12	inactive
c1coc(CNc2ncnc3nc[nH]c23)c1	inactive
Nc1cc(S(=O)(=O)O)cc2cc(S(=O)(=O)O)cc(O)c12	inactive
CC(C)c1ccc2c(C(C)C)cc(C(C)C)c(S(=O)(=O)O)c2c1	inactive
c1ccc2cnncc2c1	inactive
NC(=O)c1ncn([C@@H]2O[C@H](CO)[C@@H](O)[C@H]2O)c1O	inactive
COCCOCCOCCOCCOC	inactive
CC(=O)[O][Al][O]C(C)=O	inactive
CCCC(C)C(O)CC (stereo not given)	inactive
OCCOCCN1CCN(C2=Nc3ccccc3Sc3ccccc32)CC1	inactive
CCCCCCC(C)(C)C(=O)O	inactive
C[C@@H]1CCC[C@H](C)N1CCCC(O)(c1ccccc1)c1ccccn1 (stereo not given in full)	inactive
C=C(C)[C@H]1CC=C(C)CC1	inactive
CCCCOC(O)CC (stereo not given)	inactive
CCC(=O)OCc1ccccc1	inactive
OCC1CCC(CO)CC1 (stereo not given)	inactive
CN(C)c1cc(NC(=O)CNC(C)(C)C)c(O)c2c1C[C@H]1C[C@H]3[C@H](N(C)C)C(=O)C(C(N)=O)=C(O)[C@@]3(O)C(=O)C1=C2O	inactive

Compound	Potency
COc1cc(OC)nc(O[C@H](C(=O)O)C(OC)(c2ccccc2)c2ccccc2)n1	inactive
FC(F)(F)c1ccccc1Cl	inactive
OCC(CO)(CBr)CBr	inactive
Clc1cc(Cl)c(Cl)c(Cl)c1Cl	inactive
CC1(C)C2=CCCC(C)(C)[C@]23CC[C@H]1C3	inactive
CC/C=C\CC1=C(C)CCC1=O	inactive
Cc1cc(CCC(=O)OCCOCCOCCOC(=O)CCc2cc(C)c(O)c(C(C)(C)C)c2)cc(C(C)(C)C)c1O	inactive
O=P(O)(OCc1ccccc1)OCc1ccccc1	inactive
CC(C)(C)C(=O)OCOC(=O)C1N2C(=O)CC2S(=O)(=O)C1(C)C (stereo not given)	inactive
CCOc1ccc(Cc2nccc3cc(OCC)c(OCC)cc23)cc1OCC	inactive
CCCCOCCOCCOCCCC	inactive
CCN(CC)c1ccc2c(C)cc(=O)oc2c1	inactive
CN1CCc2cccc3c2[C@H]1Cc1ccc(O)c(O)c1-3	inactive
CCOC(/C=C(\C)CCC=C(C)C)OCC	inactive
O=C1Nc2ccccc2C1=O	inactive
C[C@]12CCC(=O)C=C1CC[C@@H]1[C@@H]2[C@@H](O)C[C@@]2(C)[C@H]1CC[C@]2(O)C(=O)CO	inactive
C1CCC(SSC2CCCCC2)CC1	inactive
CC(C)C(=O)OC(=O)C(C)C	inactive
COc1cc(C(=O)NCc2ccc(OCCN(C)C)cc2)cc(OC)c1OC	inactive
C(=C\c1ccccc1)/c1ccccc1	inactive

Source: PubChem BioAssay (Tox21)
